Source: PubChem (National Center for Advancing Translational Sciences (NCATS))
Rab9 prom act = activators of Rab9 promoter; Huh7 Rab9 promoter-luciferase reporter, luminescence, 24 h; Potency, µM (titrated, usually from 9.22 µM), for the others: at the highest dose activation, negative = inhibition, usual class: activators; 2.8% of 320,000 active; AID 485297; note: % of control where 0% means no effect; nearly all actives have a fitted effect of over 60% in size
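Huh7 reporter line, Rab9 promoter upstream of luciferase. Compound exposure 24 h at 37 °C in reduced-serum medium with 10% FBS. Read-out: luminescence.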
ELG1 genotox = induces genotoxicity in HEK293T cells with luciferase-tagged ELG1; Potency, µM (highest dose often 46 µM), for inactives: top-dose activity change, positive = activation, usual class: activators; AID 504466; HEK293T ELG1-luciferase reporter, luminescence, 16 h; 1.3% of 330,000 active; note: % of control where 0% means no effect; nearly all actives have a fitted effect of over 60% in size
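Cells (2,000/well) expressing the ELG1-luciferase fusion are dosed by pin tool and kept 16 hr at 37 °C, 5% CO2. Signal comes from ONE-Glo luciferase reagent after 30 min at room temperature.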
SMN2 splice enh = increases expression of the SMN2 splice variant; HEK293 SMN2-luciferase splicing reporter, luminescence, 30-36 h; Potency, µM (series often up to 46.1 µM), for the others: at the highest dose activity change, positive = activation, actives largely listed as activators; 2.8% of 210,000 active; note: % of control where 0% means no effect; nearly all actives have a fitted effect of over 55% in size
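qHTS luciferase splicing reporter: luminescence rises when SMN2 exon 7 is included in transfected HEK293 cells. Compound exposure lasted 30-36 h at 37C, with 4.5 mM final sodium butyrate as control, followed by a ONE-Glo read.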
FLuc modulator = firefly luciferase modulation, counter-screen for miR-21 project; purified FLuc, Km substrates, luminescence inhibition; Potency, µM (highest dose often 57.5 µM), for the others: at the highest dose activity change, negative = inhibition, hits mostly inhibitors; 6.9% of 360,000 active; AID 588342;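 note: plate controls were vehicle for no effect and reference inhibitor for full effect; nearly all actives have a fitted effect of over 55% in size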
Target sequence (P08659 whole entry, looked up): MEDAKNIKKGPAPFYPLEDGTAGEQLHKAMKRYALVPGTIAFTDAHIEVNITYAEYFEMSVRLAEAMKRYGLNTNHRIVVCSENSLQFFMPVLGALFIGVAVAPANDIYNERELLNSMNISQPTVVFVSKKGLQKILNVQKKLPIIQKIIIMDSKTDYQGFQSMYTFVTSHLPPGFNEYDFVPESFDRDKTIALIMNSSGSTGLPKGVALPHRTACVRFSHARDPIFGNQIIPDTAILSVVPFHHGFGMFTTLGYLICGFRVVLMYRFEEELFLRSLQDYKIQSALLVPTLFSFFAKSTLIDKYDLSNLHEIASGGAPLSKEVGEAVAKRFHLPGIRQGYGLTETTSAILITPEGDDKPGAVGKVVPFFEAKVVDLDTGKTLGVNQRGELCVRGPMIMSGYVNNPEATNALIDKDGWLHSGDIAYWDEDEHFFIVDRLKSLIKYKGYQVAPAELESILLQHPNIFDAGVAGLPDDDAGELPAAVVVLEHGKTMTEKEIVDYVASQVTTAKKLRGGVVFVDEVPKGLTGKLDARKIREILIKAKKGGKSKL
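Biochemical qHTS of compounds, final roughly 60 µM downward over six points, against 10 nM purified firefly luciferase using Km concentrations of substrates (10 uM D-luciferin, 10 uM ATP) in Tris acetate pH 7.5 buffer; luminescence output.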
ELG1 repair inh = ELG1-dependent DNA repair inhibition; 2.3% of 330,000 active; Potency, µM (doses to about 46.1 µM), for inactives: at the highest dose activity change, negative = inhibition, usual class: inhibitors; HEK293T ELG1-luciferase reporter, luminescence, 16 h; DNA damage induced by 5-fluorouridine; note: % is set by controls: 0 for no effect and ±100 for the full control effect; nearly all actives have a fitted effect of over 55% in size
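HEK293T cells expressing luciferase-tagged ELG1 (2,000/well) received 5-Fluorouridine plus compound or DMSO for 16 hr at 37 °C. Luciferase was read by ONE-Glo luminescence after 30 min at room temperature.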
NPC1 promoter act = activates the NPC1 promoter; Huh7 NPC1 promoter luciferase reporter, 24 h; Potency, µM (doses to about 9.22 µM), for inactives: at the top dose activation, usual class: activators; 2.4% of 320,000 active; AID 485313; note: % of control where 0% means no effect; nearly all actives have a fitted effect of over 60% in size
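In 1536-well qHTS, Huh7 cells harboring an NPC1 promoter–luciferase construct received compound for 24 h; activation was quantified by luminescence following luciferase reagent addition.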
Active calls of the source: *; ? = inconclusive; . = not tested or not shown; [ ] = another dose, or the depositor's remark. Rows were chosen to be rich in hits. Some 9.2% of all compounds tested hit in one or more screens of this group. Calls come from the whole dose curve; as a rule, active = well fitted curve in the direction sought with a large enough effect; inconclusive = small, poorly fitted or top-dose-only effect, or another doubt; inactive = no such curve, though single readings can be large; an effect the other way counts as inactive or inconclusive. Potency is the fitted concentration of half-maximal effect.

SMILES	Rab9 prom act	ELG1 genotox	SMN2 splice enh	FLuc modulator	ELG1 repair inh	NPC1 promoter act
CCc1ccccc1N(C)C(=O)c1cn(CC(C)C)c(=O)c2cc(OC)c(OC)cc12	.	.	-18%	2%	.	.
C/C(=N/NC(=O)c1ccccn1)c1ccc(O)cc1	2.8µM*	16µM*	.	24µM*	?	3.5µM*
Nc1c(-c2nc(-c3ccc(Cl)cc3)cs2)c2ccccn2c1C(=O)c1ccc2c(c1)OCO2	.	.	3%	5%	.	.
CCOc1ccccc1NC(=O)C(c1ccccc1)N1CCN(CC(=O)N2CCCC2)CC1 (centres undefined)	.	-1%	.	.	?	.
Cc1ccc2nc(-c3ccc4c(c3)OCCO4)cc(C(=O)O)c2c1	13%	?	?	2.4µM*	?	25%
O=C(/C=C/c1ccccc1[N+](=O)[O-])OCC(=O)c1ccccc1	1%	8%	7%	24µM*	17%	0%
CC1CCCC(NC(=O)NC(=O)COC(=O)c2ccc(O)cc2O)C1C (centres undefined)	-4%	-5%	.	.	-18%	-1%
CC(C)Oc1ccc(C(=O)Nc2ccc(Cl)c(S(=O)(=O)Nc3ccc(Cl)cc3)c2)cc1	1%	-10%	-70%	15µM*	?	-2%
COCCCN1CCc2nc(SCC(=O)Nc3ccc(C)c(Cl)c3)[nH]c(=O)c2C1	.	.	.	0%	.	.
O=[N+]([O-])c1cc(N=Nc2ccc3ccccc3c2)ccc1O	2µM*	?	.	3.4µM*	?	2.2µM*
CC(=O)N1CCC2(CC1)CCN(C(=O)Nc1cccc(F)c1)CC2	.	.	-18%	.	.	.
O=C(NCCS(=O)(=O)N1CCN(c2ccccc2F)CC1)c1ccc2c(c1)OCO2	2%	0%	.	-1%	?	-3%
CCCCc1nc2cc(C(=O)N3CCCCC3CC(=O)OCC)ccc2o1 (centres undefined)	?	-1%	.	3%	16%	23%
O=S(=O)(Nc1ccc2nc(-c3ccc(Br)o3)[nH]c2c1)c1ccccc1	2.8µM*	16%	9%	15µM*	?	2.8µM*
O=C1NN(c2ccccc2)C(=O)/C1=C\c1ccccc1	-2%	8%	.	17µM*	-13%	-1%
Cc1ccc(C(=O)Nc2cc(-c3nc4cc(Cl)ccc4o3)ccc2C)c(C)c1	.	.	-8%	5%	.	.
CCC1CCCCN1C(=O)Cn1c(=O)n(CC2CCC(C(=O)NC)CC2)c(=O)c2sccc21 (centres undefined)	.	.	.	-1%	.	.
O=C(NC1CCCCCCC1)c1ccc2c(c1)OCO2	0.4µM*	2.1µM*	5µM*	3µM*	?	0.79µM*
N=C1[C@@H](O)[C@]2(I)c3ccccc3N3C(=N)[C@H](O)[C@@H]4c5ccccc5N1[C@@H]4[C@@H]32	.	.	-4%[9.22 µM]	.	.	.
COc1ccc(OC)c(/C=C/C(=O)c2ccc(Cl)cc2)c1	-5%	1%	-32%	11µM*	-3%	-2%
CCN(CC)C1=CC(=[N+]2CCCC2)CC(C)(C)C1	-38%	0%	-72%	-1%	-15%	-27%
Cc1ccc(CNC(=O)Nc2ccc(F)cc2)n1C	15%	2%	.	?	9%	17%
COc1cc(/C=C/c2nc3ccccc3s2)cc(OC)c1O	?	18µM*	24%	19µM*	?	7%
COc1cccc(NC(=O)NC2CCN(CC(=O)Nc3ccccc3[N+](=O)[O-])CC2)c1	4%	-16%	.	-5%	21µM*	2%
CC/C(=N\NC(=O)Cc1ccc(Br)cc1)c1cccs1	9%	-1%	.	3%	-1%	-2%
SMILES	Rab9 prom act	ELG1 genotox	SMN2 splice enh	FLuc modulator	ELG1 repair inh	NPC1 promoter act
CN(C(=O)c1cccc(NC(=O)c2ccco2)c1)c1ccccc1	3%	-3%	.	2%	?	2%
COc1ccc(NC(=O)c2cc3cc(OC)ccc3oc2=N)cc1	-1%	10%	-22%	9.5µM*	7%	9%
COc1ccc(Cl)cc1C(=O)Nc1ccc2c(c1)OCCO2	26%	?	.	1.9µM*	?	?
Cc1ccc(Cn2c(C(=O)O)c(CNC3CCCC3)c3ccc(C)cc32)cc1	.	.	.	0%	.	.
CC(=O)n1cc(/C=C2/N=C(c3ccccc3)OC2=O)c2ccccc21	-1%	1%	-2%	5.4µM*	13%	-2%
Cc1cccc(NC(=O)c2sc3nc4c(cc3c2N)CCCCCC4)c1C	.	.	-2%	0%	.	.
Cc1ccc(S(=O)(=O)Nc2nc(-c3ccc(F)cc3)cs2)cc1	1%	0%	.	-17%	7%	-4%
Cc1ccc(-c2cc3nc(C)cc(NCc4ccco4)n3n2)cc1	17%	4.1µM*	13µM*	2.4µM*	?	2.8µM*
Clc1nc(-c2cccnc2)nc2scc(-c3ccccc3)c12	28%	?	15%	12µM*	?	?
CCc1ccc(Nc2nnc(SCC(=O)NC(=O)CN3CCCC3=O)s2)cc1	3%	7%	.	3µM*	?	0%
O=C(CN1CCC(NC(=O)Nc2ccc(F)cc2)CC1)Nc1ccccc1[N+](=O)[O-]	15%	-8%	.	-5%	18µM*	-2%
Cc1cccc(NC(=O)CSc2nc(-c3ccco3)nc3cc(=O)[nH]n23)c1	3%	.	.	?	.	-4%
COC(=O)N1CCC2(CCN(C(=O)Nc3cccc(C#N)c3)CC2)CC1	.	.	2%	.	.	.
CCNC(=O)COc1ccc(F)cc1C(=O)c1cnn(-c2ccccc2)c1	2%	6%	.	0%	14%	1%
C=CCOc1c(OC)cc(/C=N/Nc2cccc(C(=O)O)c2)c(Br)c1Br	3.2µM*	?	14µM*	?	?	2.5µM*
CCc1ccccc1NC(=O)c1ccc([N+](=O)[O-])s1	5%	-10%	-46%	3%	12µM*	-3%
Cc1cc(SCC(=O)c2ccccc2)nc2ccccc12	.	.	8%[9.22 µM]	.	.	.
Cc1c(C(=O)N2CCC(Cc3ccccc3)CC2)cccc1[N+](=O)[O-]	2%	0%	.	1%	-1%	-8%
CCOc1cc(-c2noc(CCC(=O)Nc3cccnc3)n2)ccc1OC	18%	4%	-7%	0%	21µM*	16%
CCC1(C)Cc2c(sc(NC(=S)NC(=O)c3ccccc3)c2C#N)CO1 (centres undefined)	28%	5%	2%	6µM*	?	18%
O=S(=O)(c1cccc(-c2csc(-c3ccccc3)n2)c1)N1CCOCC1	7%	0%	-16%	-18%	-4%	7%
